Compound activity: PubChem BioAssay, National Center for Advancing Translational Sciences (NCATS)
Shown are actives, neighbours in structure and some others; about 3.8% of the full set was active somewhere.
A549 tox-1: Nrf2 qHTS screen for inhibitors: counterscreen for cytotoxicity | A549 ARE-Fluc cells, CellTiter-Fluor viability, 18-24 h | Potency, µM (top dose mostly 46 µM), hits mostly inhibitors | 390,000 compounds, 0.16% hits
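A549 ARE_Fluc cells in 5% FBS OPTI-MEM were exposed to compounds in concentration-response for 18-24 h at 37 deg C. Viability was read by CellTiter-Fluor fluorescence (Ex 405/Em 525) after 30 min, before the luciferase read.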
ATXN viability: Viability Counterscreen for Primary qHTS for Inhibitors of ATXN expression; AID 651635, 2014; 400,000 compounds, 0.49% hits; Potency, µM (series often up to 56.7 µM), actives largely listed as cytotoxic; S2 cells (HEK-293 line with an ATXN2-luciferase reporter) viability, CellTiter-Fluor protease fluorescence, 24 h; also: nearly all actives have a fitted effect of over 40% in size
ATXN2 expr inh: Primary qHTS for Inhibitors of ATXN expression. HEK-293 ATXN2-luciferase reporter, luminescence, 24 h. Potency, µM (series often up to 57 µM), hits mostly inhibitors. 360,000 compounds, 0.72% hits. AID 1745845, 2022; also: nearly all actives have a fitted effect of over 55% in size
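ATXN2-luciferase reporter cells (luciferase flanked by upstream and downstream ATXN2 gene portions) were treated 24 h at 37 °C with compounds at up to 57 uM. SteadyGlo luminescence gave expression; GF-AFC fluorescence gave viability.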
HepG2 tox: qHTS for Inhibitors of TGF-b: Cytotox Counterscreen | HepG2 CAGA-GFP viability, ATP luminescence, 18 h | 410,000 compounds, 0.76% hits | Potency, µM (series often up to 46.1 µM), most hits filed as cytotoxic | AID 588856, 2011
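HepG2 CAGA-GFP cells (1000/well, DMEM with 1% FBS) received compound, then TGF-beta at 500 pg/mL final, and were incubated 18 hours at 37 degrees C. Viability was read by CellTiter-Glo luminescence. Media-only wells were set as complete cell-killing and DMSO as no toxicity.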
Nrf2 block: Nrf2 qHTS screen for inhibitors | Potency, µM (doses to about 46 µM), hits mostly inhibitors | AID 504444, 2011 | 360,000 compounds, 2.1% hits | A549 ARE-Fluc reporter, luciferase luminescence, 18-24 h; also: nearly all actives have a fitted effect of over 60% in size
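Nrf2 function is reported as luminescence of an ARE-controlled luciferase in A549 cells. Compounds were tested at several concentrations, and a CellTiter-Fluor read on the same wells flagged cytotoxicity.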
TGFb SMAD3 inh: qHTS for Inhibitors of TGF-b; HepG2 CAGA-GFP TGF-b/SMAD3 reporter, GFP fluorescence, 18 h; TGF-beta stimulated, 500 pg/mL final; Potency, µM (titrated, usually from 46.1 µM), most hits filed as inhibitors; 410,000 compounds, 1.2% hits; also: nearly all actives have a fitted effect of over 65% in size
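TGF-beta reporter screen: HEPG2 CAGA-GFP, 1% FBS, 500 pg/mL TGF-beta final, 18 h; per-cell GFP summed per well; curves fitted and categorized by class.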
FLuc counter 3: Nrf2 qHTS screen for inhibitors: Purified Fluc Biochemical Counterscreen for Hit Validation | shares compounds with Nrf2 block | purified firefly luciferase, luminescence inhibition | Potency, µM (top dose mostly 57.5 µM), hits mostly inhibitors | 1,400 compounds, 4% hits | AID 720522, 2013; also: nearly all actives have a fitted effect of over 65% in size
Target sequence (P08659 whole entry, looked up): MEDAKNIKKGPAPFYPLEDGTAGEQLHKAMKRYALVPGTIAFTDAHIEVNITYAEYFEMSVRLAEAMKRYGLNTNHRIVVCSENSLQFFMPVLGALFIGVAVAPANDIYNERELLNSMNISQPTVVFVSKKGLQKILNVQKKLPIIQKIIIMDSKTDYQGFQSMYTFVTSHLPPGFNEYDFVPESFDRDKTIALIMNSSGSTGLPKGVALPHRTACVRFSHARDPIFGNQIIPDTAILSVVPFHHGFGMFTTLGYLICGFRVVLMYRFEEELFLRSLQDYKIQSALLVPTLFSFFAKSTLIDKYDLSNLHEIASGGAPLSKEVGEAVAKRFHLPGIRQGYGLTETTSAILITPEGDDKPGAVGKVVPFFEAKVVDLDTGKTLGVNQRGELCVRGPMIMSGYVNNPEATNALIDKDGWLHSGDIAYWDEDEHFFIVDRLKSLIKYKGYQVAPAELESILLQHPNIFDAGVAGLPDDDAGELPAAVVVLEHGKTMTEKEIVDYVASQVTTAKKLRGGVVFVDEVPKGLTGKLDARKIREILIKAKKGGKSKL
A549 tox-2: Nrf2 qHTS screen for inhibitors: A549 ARE-Fluc Cytotoxicity Counterscreen for Hit Validation; shares compounds with Nrf2 block; A549 ARE-Fluc cells, cytotoxicity counterscreen; Potency, µM (titrated, usually from 46.1 µM), hits mostly inhibitors; 1,400 compounds, 2% hits; AID 720523, 2013;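 also: cells exposed to compounds for 18 to 24 hours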
Nrf2 ARE inh: Nrf2 qHTS screen for inhibitors: Nrf2 A549 ARE-Fluc Confirmation Assay for Hit Validation; AID 720524, 2013; Potency, µM (top dose mostly 46.1 µM), hits mostly inhibitors; A549 ARE-firefly luciferase reporter, luminescence; shares compounds with Nrf2 block; 1,400 compounds, 74% hits; also: nearly all actives have a fitted effect of over 65% in size
Hits are given with their value; - = inactive; ? = inconclusive; . = not tested or not shown; [ ] = dose if it differs, or a comment. Calls follow the shape of the dose curve; as a rule, active = well fitted curve in the direction sought with a large enough effect; inconclusive = small, poorly fitted or top-dose-only effect, or another doubt; inactive = no such curve, though single readings can be large; an effect the other way counts as inactive or inconclusive.

SMILES	A549 tox-1	ATXN viability	ATXN2 expr inh	HepG2 tox	Nrf2 block	TGFb SMAD3 inh	FLuc counter 3	A549 tox-2	Nrf2 ARE inh
CS(=O)(=O)c1ccc(C(=O)NC2CCCc3ccccc32)cc1 (stereo not given)	-	-	-	-	-	-	.	.	.
O=S(=O)(Nc1cc(Br)cc2cccnc12)c1cccc2ccccc12	?	.	.	-	2.3µM	?	-	?	7.3µM
COc1ccc(C(CCNCc2ccc(OC)c(OC)c2)c2ccc(F)cc2)cc1 (stereo not given)	-	-	-	-	-	-	.	.	.
C/C(=N\Nc1ccc2nncn2n1)c1ccccn1	-	?	?	-	3.66µM	-	-	-	2.59µM
Cc1oc(-c2ccc(C(=O)Nc3cccc(C(F)(F)F)c3)cc2)nc1CSc1ccccc1	?	.	.	-	5.8µM	?	-	-	1.84µM
Cc1ccc(Cl)cc1NC(=O)/C(C#N)=C/c1c(C)n(Cc2ccccc2)c2ccccc12	-	-	-	-	-	-	.	.	.
Cc1c(/C=N/NC(=O)c2cccnc2)c2ccccc2n1Cc1ccccc1	?	-	-[11.3 µM]	-	6.5µM	?	?	-	9.2µM
Cc1ccc(S(=O)(=O)CC2CSc3nc4ccccc4n32)cc1 (stereo not given)	-	-	-	-	0.73µM	-	-	-	1.3µM
C[n+]1ccccc1/C=C/c1c(F)cccc1F	?	-	-	-	2.59µM	?	-	-	2.06µM
CCCCn1c2c(c(=N)c3ccccc31)CCC2	-	-	-	-	-	-	.	.	.
CC(=O)c1sc2c(c1OC(=O)c1ccc(Cl)cc1Cl)c(=O)n(-c1ccccc1)c(=S)n2-c1ccccc1	?	?	.	-	3.26µM	?	-	?	.
O=C(Nc1cccc(S(=O)(=O)C(F)F)c1)c1ccc(S(=O)(=O)N2CCCC2)cc1	?	?	?	-	5.8µM	-	-	-	?
C#CCNC(=O)C[C@@H]1C[C@@]2(C(=O)OC)CCCCC=C2N(CCCCCCCC)C1=O	.	?	-	.	.	.	.	.	.
CCN=c1scc(-c2ccc3c(c2)NC(=O)CO3)n1N=C1CCCC1	-	-	-	-	16.4µM	-	-	-	7.31µM
COc1ccc(N(C(C)C(=O)N2CCC(Cc3ccccc3)CC2)S(C)(=O)=O)cc1 (stereo not given)	-	-	-	-	6.5µM	-	-	-	18µM
O=C(Nc1ccccc1)c1ccc(Nc2c([N+](=O)[O-])cc([N+](=O)[O-])c3ccccc23)cc1	-	-	-	-	7.31µM	-	-	-	5.17µM
O=C1C(=O)C(c2cc(O)c(O)c(O)c2)Oc2cc(O)cc(O)c21 (stereo not given)	-	.	.	-	-	-	.	.	.
CC(C)(C)OC(=O)NCc1ccc(CNC(=O)c2ncn(Cc3ccccc3)c2C(=O)NCc2ccc(CNC(=O)OC(C)(C)C)cc2)cc1	-	-	-	-	-	?	.	.	.
COc1ccc(N2CCN(C(=O)COc3cccc4ccccc34)CC2)cc1	?	-	-	-	2.6µM	?	-	-	-
CC1=C(C(=O)Nc2ccccc2)C(c2ccncc2)n2nc(SCc3ccccc3Cl)nc2N1 (stereo not given)	-	-	-	-	-[9.27 µM]	-	.	.	.
COc1cc(C=NO)nc(-c2ccccn2)c1	-	?	?	-	1.2µM	?	-	-	2.6µM
Cc1ccc(S(=O)(=O)N2CCN(c3ncnc4sccc34)CC2)cc1	-	-	?	-	7.31µM	-	-	-	8.2µM
C[C@]12C=CC(=O)C=C1CC[C@@H]1[C@@H]2[C@@H](O)C[C@@]2(C)[C@H]1CC[C@]2(O)C(=O)COC(=O)CCC(=O)NCCc1ccc(O)cc1	-	-	-	-	0.116µM	-	-	8.2µM	5.8µM
O=C(CNc1cccc2ccccc12)N/N=C/c1ccc[nH]1	-	-	-	-	3.66µM	-	?	-	2.91µM
Cc1cccc(Cn2cc(C(=O)c3ccccc3)c(=O)c3cc4c(cc32)OCO4)c1	-	?	-	-	?	-	.	.	.
SMILES	A549 tox-1	ATXN viability	ATXN2 expr inh	HepG2 tox	Nrf2 block	TGFb SMAD3 inh	FLuc counter 3	A549 tox-2	Nrf2 ARE inh
CCCN(CCC)CCNC(=O)c1cc2c(-c3ccccc3F)nn(C)c2s1	-	?	?	-	?	?	.	.	.
C[C@]12C=CC(=O)C=C1CC[C@@H]1[C@@H]2[C@@H](O)C[C@@]2(C)[C@H]1CC[C@]2(O)C(=O)CO	-	-	-	-	0.058µM	-	-	-	0.0731µM
Cc1ccc(S(=O)(=O)N(C)C)cc1NC(=S)NC(C)CCC(C)C (stereo not given)	-	-	-	-	?	-	.	.	.
Cc1ccc(NC(=O)Cn2c(=O)n(Cc3nc(C)no3)c(=O)c3cc4c(cc32)OCO4)c(C)c1	-	-	-	-	-	-	.	.	.
COCCNC(=O)C1CCN(C(=O)c2cc3sccc3n2Cc2ccc(Cl)cc2)CC1	?	.	.	-	8.2µM	-	-	-	5.8µM
CCN(CC)CCn1c(=N)n(CC(O)COc2cccc(C)c2)c2ccccc21 (stereo not given)	?	?	-[11.3 µM]	-	-	?	.	.	.
CCc1ccc2[nH]c(=O)c(CN(Cc3ccccc3)C(=O)Nc3ccccc3OC)cc2c1	-	?	-	-	7.3µM	-	-	-	?
COc1cc(C2CC(=O)c3c([nH]c(C(=O)OCC4CCCCC4)c3C)C2)cc(OC)c1OC (stereo not given)	-	.	.	-	2.3µM	-	-	-	4.6µM
CS(=O)(=O)N1CCCc2cc(C(=O)Nc3cccc(C(F)(F)F)c3)ccc21	-	.	.	-	9.2µM	-	?	-	?
